Assay outcomes deposited in PubChem BioAssay by several laboratories.
aSyn UTR inh – MLPCN primary screen, SNCA 5' untranslated region; alpha-synuclein 5'UTR reporter, inhibitor activity; inhibition, % (tested at 7.5 µM); hit rate 0.82% among 300,000; AID 1813; in the data active = inhibition above about 60%;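 note: H4 neuroglioblastoma cells stably carrying SNCA 5'UTR luciferase fusion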
IEC-6 tox – kills IEC-6 intestinal cells in KLF5 counter-screen; hit rate 0.78% among 290,000; IEC-6 cytotoxicity, luminescence viability; inhibition, % at 5 µM; AID 1825
APP transl inh – APP translation inhibition. inhibition, % at 2 µM. hit rate 0.82% among 190,000. SH-SY5Y APP 5'UTR-luciferase reporter, luminescence;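 active = inhibition above a set limit, derived from the sample mean plus 3 SD, cut at about 45% in these data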
BaF3 parental – reduces parental Ba/F3 cell viability, JAK2V617F counter-screen. CellTiter-Glo ATP luminescence. inhibition, % at 5.6 µM. hit rate 1.1% among 220,000. AID 1486;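 active = inhibition above a per-campaign cutoff, the mean inhibition of all tested compounds plus 3 SD, cut at about 27% in these data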
KLF5 inhibitor – kruppel-like factor 5 inhibition | DLD-1 KLF5 promoter-luciferase reporter, luminescence | inhibition, % at 5 µM | hit rate 0.23% among 290,000;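 active = inhibition above a per-plate limit of that plate's mean compound inhibition plus 3 SD, cut at about 60% in these data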;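 note: higher means less KLF5 promoter-driven luciferase light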
Ba/F3 V617F tox – loss of viability in JAK2V617F-driven Ba/F3 cells | Ba/F3 EpoR-JAK2V617F viability, ATP luminescence | inhibition, % at 5.6 µM | hit rate 1.1% among 220,000 | AID 1446;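 active = inhibition above the campaign mean plus 3 SD over all tested compounds, cut at about 24% in these data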;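 note: cytokine-independent growth of Ba/F3 cells driven by EpoR plus mutant JAK2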
IEC-6 cytotox cf – IEC-6 cytotoxicity, confirmation assay; IEC-6 rat intestinal epithelial viability, luminescence; shares compounds with IEC-6 tox; inhibition, % at 5 µM; hit rate 63% among 1,900
Of the large screens only hits and unclear results are named; the others gave an inactive call (follow-up assays come after a bar, where shown). Sampled rows, rich in hits. Any-hit rate of the full collection: about 2.2%. Cut-off read from the data, not from the text of the source, unless noted: active = inhibition above about 22%; inactive = the rest.

COc1ccccc1-n1cc2c([N+](=O)[O-])cc([N+](=O)[O-])cc2n1	none (no result: APP transl inh, BaF3 parental, Ba/F3 V617F tox)
COc1ccccc1N1CCN(c2ccc3ccccc3n2)CC1	none (no result: APP transl inh, BaF3 parental, Ba/F3 V617F tox)
CCc1cc2ccc(C)c(C)c2nc1SCC(=O)Nc1cc(C)on1	IEC-6 tox 34.9 (no result: APP transl inh, BaF3 parental, Ba/F3 V617F tox) | IEC-6 cytotox cf 31.6
CCOC(=O)c1[nH]c(C)c(/C(O)=C2\C(=O)C(=O)N(CCCN3CCOCC3)C2c2cccs2)c1C (centres undefined)	IEC-6 tox 58.7, BaF3 parental 71.8, Ba/F3 V617F tox 69.7 (no result: APP transl inh) | IEC-6 cytotox cf inactive
O=C(Nc1c(F)cccc1F)c1ccc2c(c1)CCN2S(=O)(=O)c1ccccc1	none (no result: APP transl inh, BaF3 parental, Ba/F3 V617F tox)
Cc1nc2nc(SCc3ccccc3)[nH]n2c(=O)c1CCC(C)C	none (no result: APP transl inh, BaF3 parental, Ba/F3 V617F tox)
Cc1cc(NC(=O)CSc2nc3c(C)cccc3cc2C#N)no1	IEC-6 tox 22.8 (no result: APP transl inh, BaF3 parental, Ba/F3 V617F tox) | IEC-6 cytotox cf inactive
NS(=O)(=O)c1ccc(N=Nc2c(O)ccc3ccccc23)cc1	none
CN(CCOC(=O)c1ccco1)Cc1ccccc1	IEC-6 tox 40.7 | IEC-6 cytotox cf inactive
COc1ccccc1N1CCN(c2ccc(-c3ccccc3)nn2)CC1	aSyn UTR inh 79.0, IEC-6 tox 61.5, APP transl inh 89.6, BaF3 parental 74.4, Ba/F3 V617F tox 71.8 | IEC-6 cytotox cf 58.9
O=C(O)c1ccccc1Nc1cc(Cl)c2nonc2c1[N+](=O)[O-]	none (no result: APP transl inh, BaF3 parental, Ba/F3 V617F tox)
COc1ccc(OC)c(NC(=O)CSc2nc3ccccc3c3nc4ccccc4n23)c1	none (no result: aSyn UTR inh)
C/C(=N\OCC(=O)Nc1ccc(F)c(F)c1F)c1cc2ccccc2o1	none
CCc1ccc(OC(=O)Nc2ccccc2)cc1	none (no result: APP transl inh, BaF3 parental, Ba/F3 V617F tox)
CCCN1CCN(C(=O)c2cc(COc3ccc(F)cc3F)on2)CC1	none (no result: APP transl inh, BaF3 parental, Ba/F3 V617F tox)
Cc1ccc(NC(=O)Cn2c(=O)cnc3ccccc32)cc1S(=O)(=O)N(C)C	IEC-6 tox 25.4 | IEC-6 cytotox cf inactive
O=C(Nc1ccc(-c2nc3ccc(NC(=O)c4cccs4)cc3[nH]2)cc1)c1cccs1	aSyn UTR inh 121.7, IEC-6 tox 52.7, BaF3 parental 102.4, Ba/F3 V617F tox 98.1 | IEC-6 cytotox cf 42.7
Cc1[nH]c2ccccc2c1/C=N/NC(=O)c1cc(-c2ccncc2)nc2ccccc12	IEC-6 tox 40.1 (no result: APP transl inh, BaF3 parental, Ba/F3 V617F tox) | IEC-6 cytotox cf 53.5
Cc1cc(C(=O)CSc2cccc[n+]2[O-])c(C)n1-c1ccc(OC(F)F)cc1	IEC-6 tox 27.1 (no result: APP transl inh) | IEC-6 cytotox cf inactive
C(#Cc1ccc(C#CCN2CCCC2)cc1)CN1CCCC1	none
COC(=O)c1ccc(Nc2cc(C)nc3ccccc23)cc1	aSyn UTR inh 64.7, IEC-6 tox 23.4 (no result: APP transl inh) | IEC-6 cytotox cf 27.1
O=[N+]([O-])CC(c1ccc(F)cc1)c1c[nH]c2ccccc12 (centres undefined)	IEC-6 tox 46.7 (no result: APP transl inh, BaF3 parental, Ba/F3 V617F tox) | IEC-6 cytotox cf 29.3
COc1ccc(NC(=O)CSc2nnc(-c3cccnc3)s2)cc1	none (no result: APP transl inh, BaF3 parental, Ba/F3 V617F tox)
Cc1cc(NC(=O)CSc2nnc(-c3ccccc3)o2)no1	IEC-6 tox 29.1 | IEC-6 cytotox cf inactive
CC(C)(C)c1ccccc1NC(=S)NC1CCCC1	none (no result: APP transl inh, BaF3 parental, Ba/F3 V617F tox)
COc1cc(C(=O)O)c2c(c1C)OC(=O)c1c(C)cc(O)c(C=O)c1O2	none (no result: IEC-6 tox, APP transl inh, BaF3 parental, KLF5 inhibitor, Ba/F3 V617F tox)
C/C(=N/NC(=O)CN(c1ccccc1)S(=O)(=O)c1ccccc1)c1ccccc1O	IEC-6 tox 45.6 (no result: APP transl inh, BaF3 parental, Ba/F3 V617F tox) | IEC-6 cytotox cf 38.0
Cc1cccc2cc(C#N)c(SCC(=O)N3CC(=O)Nc4ccccc43)nc12	aSyn UTR inh 110.3, IEC-6 tox 92.9, APP transl inh 96.2, BaF3 parental 88.7, Ba/F3 V617F tox 85.2 | IEC-6 cytotox cf 73.6
C1=C(CCNc2ncnc3c2[nH]c2ccccc23)CCCC1	IEC-6 tox 39.3, BaF3 parental 62.7, Ba/F3 V617F tox 72.8 (no result: aSyn UTR inh) | IEC-6 cytotox cf 24.0
CCOc1cc(C(=O)N[C@@H](C)C(=O)N2CCC3(CC2)NCCc2[nH]cnc23)cc(OCC)c1OCC	none (no result: APP transl inh, BaF3 parental, Ba/F3 V617F tox)
CCOc1ccc(C(=O)C(CCC(CN(C)C)C(=O)c2ccc(OCC)cc2)CN(C)C)cc1 (centres undefined)	IEC-6 tox 29.4, APP transl inh 92.5, BaF3 parental 40.0, Ba/F3 V617F tox 100.9 | IEC-6 cytotox cf 26.8
O=C(c1cc([N+](=O)[O-])ccc1N1CCOCC1)N1CCN(c2ccc([N+](=O)[O-])cc2)CC1	none (no result: IEC-6 tox, APP transl inh, BaF3 parental, KLF5 inhibitor, Ba/F3 V617F tox)
COc1cccc(NC(=O)CSc2nc3ccccc3cc2Cc2ccccc2)c1	none
O=C(NCc1ccco1)C1CCCN(c2nnc(-n3cccc3)s2)C1 (centres undefined)	none (no result: APP transl inh, BaF3 parental, Ba/F3 V617F tox)
O=C(N/N=C(\c1ccccc1)c1cccnc1)c1ccc(O)cc1	none (no result: APP transl inh, BaF3 parental, Ba/F3 V617F tox)
